Six compounds from PubChem BioAssay (EPA / NIEHS) can be followed below.

Records with an inconclusive call do not appear. The source made the active and inactive calls. The calls were made as follows, unless noted: active = hit-call score of the fitted dose curve at least 0.9, where 1 is the maximum; inconclusive = response in the unintended direction; inactive = score below 0.9.

A short description of experiment [1]: TOX21_p53_BLA_p2_viability: Viability Assessment in the Tox21 HCT-116 p53 Agonism Beta-lactamase Assay, Phase 2 (AID 2283591).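 Also: compound exposure lasted 16 h at 37 °C; actives lower the ATP signal meaning cytotoxicity.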 Put shortly:
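Cytotoxicity readout: CellTiter-Glo ATP luminescence, 30 min at room temperature, after the beta-lactamase read. Cells were HCT116 exposed 16 h at 37C to compounds pin-transferred at 217-fold dilution from DMSO stocks.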

Experiment [2] deals with Cellular tumor antigen p53 (Homo sapiens) (UniProt P04637). Briefly: TOX21_p53_BLA_p2_ratio: Tox21 HCT-116 p53 Agonism Beta-lactamase Assay, Ratio, Phase 2 (AID 2283592). Put shortly:
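HCT116 p53-bla; 4000 cells/well; 5 h pre-incubation; cpd in DMSO, 217-fold dilution; 16 h 37C/5% CO2; CCF4-AM 2 h RT; Ex 405, Em 460/530 ratio; DMSO = baseline; positive fitting direction.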

For experiment [3] the target is unchanged. Briefly: TOX21_p53_BLA_p3_ratio: Tox21 HCT-116 p53 Agonism Beta-lactamase Assay, Ratio, Phase 3 (AID 2283596). The essentials:
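HCT116 p53-bla cells (4000/well) given compound in DMSO (217-fold dilution) after 5 h, incubated 16 h at 37C. CCF4-AM substrate 2 h at room temperature; 460/530 nm emission ratio, gain fitted against DMSO.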

Experiment [4] in a line: TOX21_p53_BLA_p4_viability: Viability Assessment in the Tox21 HCT-116 p53 Agonism Beta-lactamase Assay, Phase 4 (AID 2283597).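 Also: hits lower the luminescence signal meaning cytotoxicity.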 Put shortly:
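Cells plated, 5 h pre-incubation; DMSO compounds pinned (217-fold dilution); 16 h, 37C/5% CO2; CCF4-AM 2 h RT; CellTiter-Glo 30 min RT; luminescence read.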

The target of experiment [5] is Cellular tumor antigen p53 (Homo sapiens) (UniProt P04637). Briefly: TOX21_p53_BLA_p5_ratio: Tox21 HCT-116 p53 Agonism Beta-lactamase Assay, Ratio, Phase 5 (AID 2283599). Put shortly:
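Beta-lactamase reporter ratio (blue 460 nm over green 530 nm, 405 nm excitation) after 2 h CCF4-AM loading, in HCT-116 cells exposed 16 h at 37 C to compounds pinned at 217-fold dilution. Increases relative to DMSO baseline scored.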

Experiment [6] shares this target. Briefly: TOX21_p53_BLA_p4_ratio: Tox21 HCT-116 p53 Agonism Beta-lactamase Assay, Ratio, Phase 4 (AID 2283601). The essentials: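 Signal is the blue/green (460nm/530nm) ratio of cleaved versus uncleaved CCF4-AM substrate, read after 2 h substrate loading. Cells were HCT116 carrying the p53-responsive beta-lactamase reporter, dosed 16 h at 37C, 5% CO2; CellTiter-Glo measured in parallel.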

A short description of experiment [7]: TOX21_p53_BLA_p5_viability: Viability Assessment in the Tox21 HCT-116 p53 Agonism Beta-lactamase Assay, Phase 5 (AID 2283600). The essentials: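 4000 cells/well; 5 h pre-incubation; DMSO compounds pin-transferred, 217-fold dilution; 16 h, 37C/5% CO2; CCF4-AM 2 h RT; CellTiter-Glo 30 min RT; luminescence.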
In experiment [8] the target is PGR (gene 5241) (UniProt P06401). Briefly: TOX21_PR_BLA_Followup_Antagonist_ratio: Tox21 HEK293 Progesterone Receptor (PR) Antagonism Beta-lactamase Follow-Up Assay, Ratio (AID 2283934). Put shortly:
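PR-UAS-bla HEK293T cells in medium with 2% charcoal-stripped FBS were treated with compounds plus 1 nM (final) promegestone (R5020) for 16 hr at 37C. LiveBLAzer B/G FRET substrate was then added for 2 h at room temperature; signal is cleaved/uncleaved substrate ratio versus DMSO.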

The nature of experiment [9]: TOX21_PR_BLA_Followup_Agonist_viability: Viability Assessment in the Tox21 HEK293 Progesterone Receptor (PR) Agonism Beta-lactamase Follow-Up Assay (AID 2283935).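 Also: signal loss means lower viability so actives are cytotoxic.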 Put shortly:
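PR-UAS-bla HEK293T cells in 2% charcoal-stripped FBS medium, compound added after 6 hr plating, 16 hr at 37C/5% CO2. After bla FRET read, CellTiter-Glo added; luminescence read after 30 min at room temperature; signal loss marks cytotoxicity.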

The nature of experiment [10]: TOX21_PR_BLA_Followup_Antagonist_viability: Viability Assessment in the Tox21 HEK293 Progesterone Receptor (PR) Antagonism Beta-lactamase Follow-Up Assay (AID 2283936).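 Also: hits lower the luminescence signal meaning cytotoxicity.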 Put shortly: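 PR-UAS-bla HEK293T cells (3,000/well, 2% charcoal-stripped FBS) given compound plus R5020 agonist, 16 h at 37C. CellTiter-Glo added after bla read, 30 min at room temperature; luminescence loss indicates cytotoxicity.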

A short description of experiment [11]: CCTE_Harrill_HTTr_Viability_MCF7: CCTE's 6-hour Cell Viability Assessment for the High-Throughput Transcriptomics (HTTr) Platform, in MCF-7 cells cultured in DMEM + 10% fetal bovine serum, Harrill Lab (AID 2284010; active = hit-call score of the fitted dose curve at least 0.9, where 1 is the maximum; inactive = score below 0.9). Put shortly:
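Membrane integrity was scored by high-content imaging of propidium iodide dye exclusion after a 6 h exposure across an eight-point dilution series. Data were fitted bidirectionally relative to DMSO as negative control and baseline.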

Experiment [12] is described as follows: CCTE_Harrill_HTTr_Apoptosis_MCF7: CCTE's 6-hour Apoptosis Assessment for the High-Throughput Transcriptomics (HTTr) Platform, in MCF-7 cells cultured in DMEM + 10% fetal bovine serum, Harrill Lab (AID 2284011; active = hit-call score of the fitted dose curve at least 0.9, where 1 is the maximum; inactive = score below 0.9). The essentials: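 MCF-7 (DMEM + 10% FBS), 384-well; 8-pt dilution series, 6 h chemical exposure; caspase-3/7 activation via CellEvent Caspase 3/7 Green, HCI; bidirectional fit vs DMSO.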

Experiment [13] can be described thus: CCTE_Harrill_HTTr_CellCount_MCF7: CCTE's Cell Proliferation Assessment for the High-Throughput Transcriptomics (HTTr) Platform, Harrill Lab (AID 2284012).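 Also: cells exposed to compound for six hours; intended direction is loss of nuclei count meaning fewer cells.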 The essentials:
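MCF-7 cells were exposed for 6 h to an eight-point dilution series; Hoechst-labeled nuclei were counted by high content imaging. Curves were fitted bidirectionally against DMSO as negative control and baseline, with signal loss indicating reduced cell count.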

Experiment [14] has as its target Estrogen receptor (Homo sapiens) (UniProt P03372). Briefly: CCTE_Deisenroth_AIME_96WELL_LUC_Active: CCTE's 96-well Estrogen Receptor Transactivation Assay with AIME metabolic competence (ERTA luciferase; metabolism positive), Deisenroth Lab (AID 2284023). Put shortly:
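Chemicals pre-incubated 2 h with alginate-immobilized phenobarbital/beta-naphthoflavone-induced male Sprague Dawley rat liver S9, then medium transferred to VM7Luc4E2 cells for 24 h luciferase read-out. 10-point series 0.002 - 200 uM; fitted relative to 17beta-estradiol.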

Experiment [15] has the same target. Briefly: CCTE_Deisenroth_AIME_96WELL_LUC_Inactive: CCTE's 96-well Estrogen Receptor Transactivation Assay without AIME metabolic competence (ERTA luciferase; metabolism negative), Deisenroth Lab (AID 2284025). The essentials:
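VM7Luc4E2 breast cells, luciferase read 24 h after dosing with medium pre-incubated 2 h on alginate-water lids (metabolism negative). 10-point series 0.002–200 uM, single technical replicate, n≥4; fit relative to 17beta-estradiol.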

A short description of experiment [16]: TOX21_PR_LUC_Followup_Agonist_viability: Viability Assessment in the Tox21 HEK293 Progesterone Receptor (PR) Agonism Luciferase Follow-Up Assay (AID 2283941).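 Also: loss of signal means cytotoxicity so actives lower viability.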 The essentials: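 HEK293-PR-A-luc cells, pre-cultured 5 days in 10% charcoal-stripped FBS, were seeded at 3,000 cells/well, rested 5 h at 37C, then given compound in DMSO for 16 h at 37C. Cellular ATP was read by CellTiter-Glo luminescence; signal loss indicates cytotoxicity.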

Sequence of Cellular tumor antigen p53 (Homo sapiens) (P04637 whole entry, looked up): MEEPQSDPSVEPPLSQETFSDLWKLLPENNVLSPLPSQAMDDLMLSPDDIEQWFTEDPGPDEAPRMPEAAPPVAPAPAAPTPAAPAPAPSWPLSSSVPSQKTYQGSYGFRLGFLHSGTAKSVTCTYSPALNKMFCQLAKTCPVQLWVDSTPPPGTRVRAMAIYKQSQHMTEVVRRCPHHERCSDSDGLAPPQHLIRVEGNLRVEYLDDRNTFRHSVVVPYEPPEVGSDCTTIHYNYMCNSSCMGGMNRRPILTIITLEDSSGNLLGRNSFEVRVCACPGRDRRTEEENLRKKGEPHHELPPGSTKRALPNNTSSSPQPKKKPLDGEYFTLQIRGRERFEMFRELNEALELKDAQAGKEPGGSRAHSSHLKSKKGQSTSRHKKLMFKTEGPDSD
Sequence of PGR (gene 5241) (P06401 whole entry, looked up): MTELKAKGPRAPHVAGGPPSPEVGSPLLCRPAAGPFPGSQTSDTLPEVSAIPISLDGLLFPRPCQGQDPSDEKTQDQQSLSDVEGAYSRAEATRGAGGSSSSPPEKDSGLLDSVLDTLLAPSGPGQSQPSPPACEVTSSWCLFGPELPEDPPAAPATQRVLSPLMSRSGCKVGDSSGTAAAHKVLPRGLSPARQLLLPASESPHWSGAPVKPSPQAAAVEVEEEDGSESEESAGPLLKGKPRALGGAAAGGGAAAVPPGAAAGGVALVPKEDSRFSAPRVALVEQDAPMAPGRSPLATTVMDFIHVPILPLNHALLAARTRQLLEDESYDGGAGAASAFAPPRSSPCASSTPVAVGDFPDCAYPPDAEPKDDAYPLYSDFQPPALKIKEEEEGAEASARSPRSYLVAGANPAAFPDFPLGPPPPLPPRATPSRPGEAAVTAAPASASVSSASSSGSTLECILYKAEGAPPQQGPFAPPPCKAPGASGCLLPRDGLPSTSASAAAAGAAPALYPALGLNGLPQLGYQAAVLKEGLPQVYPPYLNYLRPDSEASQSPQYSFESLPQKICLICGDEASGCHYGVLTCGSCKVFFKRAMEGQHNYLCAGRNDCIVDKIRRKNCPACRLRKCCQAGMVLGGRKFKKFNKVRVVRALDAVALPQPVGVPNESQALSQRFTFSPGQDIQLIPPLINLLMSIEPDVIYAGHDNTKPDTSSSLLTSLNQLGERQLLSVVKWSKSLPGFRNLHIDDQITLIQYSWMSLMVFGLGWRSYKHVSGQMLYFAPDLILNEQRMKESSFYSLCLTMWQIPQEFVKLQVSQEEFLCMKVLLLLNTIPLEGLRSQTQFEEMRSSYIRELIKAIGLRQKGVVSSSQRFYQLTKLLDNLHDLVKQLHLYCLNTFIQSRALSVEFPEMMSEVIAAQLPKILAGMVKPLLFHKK
Sequence of Estrogen receptor (Homo sapiens) (P03372 whole entry, looked up): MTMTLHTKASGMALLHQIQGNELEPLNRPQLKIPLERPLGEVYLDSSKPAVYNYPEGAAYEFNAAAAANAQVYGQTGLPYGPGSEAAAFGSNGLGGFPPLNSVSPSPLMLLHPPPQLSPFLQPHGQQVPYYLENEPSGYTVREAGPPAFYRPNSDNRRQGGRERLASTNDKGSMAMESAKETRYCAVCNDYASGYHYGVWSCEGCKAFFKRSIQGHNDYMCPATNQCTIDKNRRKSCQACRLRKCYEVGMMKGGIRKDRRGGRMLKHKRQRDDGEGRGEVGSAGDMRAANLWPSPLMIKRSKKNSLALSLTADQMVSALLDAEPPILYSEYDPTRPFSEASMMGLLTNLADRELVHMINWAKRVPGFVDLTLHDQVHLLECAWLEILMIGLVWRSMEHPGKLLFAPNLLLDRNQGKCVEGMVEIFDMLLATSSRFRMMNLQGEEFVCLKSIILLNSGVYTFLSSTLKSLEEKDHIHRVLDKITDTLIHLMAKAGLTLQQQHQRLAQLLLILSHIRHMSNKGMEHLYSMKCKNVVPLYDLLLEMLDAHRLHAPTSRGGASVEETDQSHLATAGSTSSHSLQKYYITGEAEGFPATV

For `CC(CCC(=O)O)C(=O)O` (stereo not drawn), the call in experiment [1], in experiment [2], in experiment [3], in [4], in experiment [5] and in experiment [6] was inactive.
Take `CCCCC(=O)O[C@]1(C(=O)CO)[C@H](C)C[C@H]2[C@@H]3CCC4=CC(=O)C=C[C@]4(C)[C@@]3(F)[C@@H](O)C[C@@]21C`: the call in experiment [1], in experiment [2], in experiment [3], in experiment [4], in experiment [7] and in experiment [6] was inactive.
Regarding `CN[C@H](CC(C)C)C(=O)N[C@H]1C(=O)N[C@@H](CC(N)=O)C(=O)N[C@H]2C(=O)N[C@H]3C(=O)N[C@H](C(=O)N[C@H](C(=O)O)c4cc(O)cc(O)c4-c4cc3ccc4O)[C@H](O)c3ccc(c(Cl)c3)Oc3cc2cc(c3O[C@@H]2O[C@H](CO)[C@@H](O)[C@H](O)[C@H]2O[C@H]2C[C@](C)(N)[C@H](O)[C@H](C)O2)Oc2ccc(cc2Cl)[C@H]1O`, the call in experiment [1], in experiment [2], in experiment [3], in experiment [4] and in experiment [7] was inactive.
In the case of `O=[N+]([O-])c1ccc2c(c1)Cc1ccccc1-2`, the outcome in experiment [1], in experiment [2], in experiment [3], in experiment [4], in experiment [5] and in [7] was inactive. Besides, the outcome in [6], in [9], in experiment [10], in experiment [11], in experiment [12] and in experiment [13] was inactive. The outcome in experiment [14] was inactive. Also, the AC50 (commonly the midpoint of the concentration-response curve, whichever way the signal moves) in experiment [8] was 25 µM (active); in experiment [15], 26.8 µM (active).
For the compound `Cc1ccccc1N1CCN(CCc2nnc3n2CCCC3)CC1`, the compound was classed as inactive in [1], in experiment [2], in experiment [3], in [4], in experiment [7] and in [6].
Consider `CC1(C)CCC(C)(C)c2cc(NC(=O)c3ccc(C(=O)O)cc3)ccc21`, for which the AC50 in [1] is 36.6 µM (active); in experiment [3], 39.1 µM (active); in [4] it was 36.1 µM (active); in [5] it was 44.2 µM (active); in experiment [7], 43.5 µM (active); in experiment [6], 44.7 µM (active). In addition, the result in [2], in experiment [8], in [9] and in [16] was inactive.
